From PubChem BioAssay (Tox21)
“And” between values parts separate entries of the source, which are not always exact repeats. Equal entries are not always repeated. Inconclusive results are not listed. Where a call stands in place of a potency, no number is given. A structure can be active in one record and inactive in another. The source made the active and inactive calls. Calls follow the shape of the dose curve; as a rule, active = well fitted activation curve with a large enough effect in the repeat runs; inconclusive = weak or mixed curves; inactive = no such curve, though single readings can be large or run the other way.

biological target: Nuclear receptor subfamily 1 group I member 3 (Homo sapiens) (UniProt Q14994); assay: qHTS assay to identify small molecule agonists of the constitutive androstane receptor (CAR) signaling pathway (AID 1224839); conditions: HepG2 hCAR CYP2B6-luciferase, agonist mode, 24 h; series mostly up to 92.4 µM; also: nearly all actives have a fitted effect of over 15% in size;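 as to activation: HepG2 cells stably carrying human CAR and a CYP2B6 luciferase reporter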
Sequence (Q14994 whole entry, looked up): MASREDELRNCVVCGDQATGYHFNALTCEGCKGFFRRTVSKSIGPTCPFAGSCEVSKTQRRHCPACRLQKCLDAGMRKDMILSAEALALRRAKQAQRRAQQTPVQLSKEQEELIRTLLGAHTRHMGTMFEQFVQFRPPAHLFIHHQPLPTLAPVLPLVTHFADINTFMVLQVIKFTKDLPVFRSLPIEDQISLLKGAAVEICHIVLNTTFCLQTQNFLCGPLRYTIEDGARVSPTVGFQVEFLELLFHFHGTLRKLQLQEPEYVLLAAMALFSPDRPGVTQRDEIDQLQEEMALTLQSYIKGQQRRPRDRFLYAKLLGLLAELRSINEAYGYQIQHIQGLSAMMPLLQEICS
Description: National Center for Advancing Translational Sciences [NCATS] NIH Chemical Genomics Center [NCGC] U.S. Environmental Protection Agency [EPA] National Institutes of Environmental Health Sciences [NIEHS] National Toxicology Program [NTP] Assay overview: The constitutive androstane receptor (CAR) is a nuclear receptor which regulates multiple drug metabolizing enzymes (DMEs) and transporters. Activating CAR will generally increase the transcription and subsequent translation of CYP2B6 and CYP3A4. These two DMEs represent about 50% of the drug metabolizing potential in the body. […] Recently, there have also been studies performed indicating CARs role in energy metabolism and cancer therapy. Therefore, inducing CARs activity could have a potential effect on diabetes and cancer. Identifying environmental toxins and compounds which modulate CAR, through the use of the Tox21 10K compound collection, will be an important step in determining the toxicity and potential therapeutic effects these factors will have on the human body.
Assay Protocol Summary: A double-stable (hCAR and CYP2B6-2.2kb) transfected cell line, derived from human hepatoma (HepG2) cells, was utilized for the duration of the quantitative high-throughput screens. The HepG2-CYP2B6-hCAR cells suspended in DMEM culture medium supplemented with 10% FBS, 5 ug/mL blasticidin, 0.5 mg/mL geneticin, 100 U/mL penicillin and 100 ug/mL streptomycin were dispensed at 2500 cells/4 uL/well in 1536-well white solid bottom plates using a Multidrop Combi. After the assay plates were incubated at 37 C/5% CO2 for 4 hrs, 23 nL of compounds at 15 concentrations (from 5-48 columns) or positive control (from 1 to 4 columns) were transferred to the assay plates using a Pintool station. One uL of PK11195, was added using a Flying Reagent Dispenser to generate a final concentration of 0.75 uM PK11195 inside each well. After a 24 hr incubation period at 37 C/5% CO2, four uL of ONE-Glo reagent was added into the assay plates using a Flying Reagent Dispenser. After a 30 min incubation period at room temperature, the luminescence intensity in the assay plates was measured using a ViewLux plate reader.
Potency is read from the fitted curve at half-maximal effect.

Structure (SMILES)	Potency
CCCCOCCOC(C)=O	inactive
CCCCCCCC[N+](C)(CCCCCCCC)CCCCCCCC	inactive
c1ccc2c(c1)Nc1ccccc1S2	30.6 µM (active)
CCOP(=O)(OCC)OCC	inactive
Clc1ccccc1-c1nnc(-c2ccccc2Cl)nn1	30.4 µM (active) and 9.66 µM (active)
Nc1ncn[nH]1	inactive
Nc1ccc2ccccc2c1	52.6 µM (active) and 48.6 µM (active)
CC(C)(O)C#N	inactive
COc1ccc(O)c(C(C)(C)C)c1	inactive
[CH3][Sn]([Cl])([Cl])[Cl]	inactive
CC1(C)Cc2cccc(O)c2O1	inactive
CNC(=S)S	inactive
CNC(=O)CSP(=S)(OC)OC	inactive
CC(O)CN(CC(C)O)CC(C)O (stereo not given)	inactive
CCOP(=S)(OCC)SCn1c(=O)oc2cc(Cl)ccc21	58.4 µM (active) and 24.3 µM (active)
O=C1Nc2ccc(Cl)cc2C(c2ccccc2)=NC1O (stereo not given)	inactive
C=C(C)C#N	inactive
CCOS(=O)(=O)OCC	inactive
CN(C)c1nc(=O)n(C2CCCCC2)c(=O)n1C	inactive
ClC(Cl)(Cl)c1ccccc1	inactive

Structure (SMILES)	Potency
N#Cc1cccnc1	inactive
CCNc1nc(Cl)nc(NC(C)(C)C#N)n1	inactive
CCCCOC(=O)COC(=O)c1ccccc1C(=O)OCCCC	inactive
CC(C)(C#N)N=NC(C)(C)C#N	inactive
CCCCOCC1CO1 (stereo not given)	inactive
Brc1ccc(Br)cc1	inactive
Clc1cccc(Cl)c1	inactive
COP(=S)(OC)Oc1ccc(Sc2ccc(OP(=S)(OC)OC)cc2)cc1	61.1 µM (active) and inactive
NC(=O)CN1CCCC1=O	inactive
Cc1ccc([N+](=O)[O-])cc1	inactive
CC[n+]1c(-c2ccccc2)c2cc(N)ccc2c2ccc(N)cc21	inactive
OCCOCCO	inactive
Cc1cccc(N=Nc2ccc(N(C)C)cc2)c1	2.78 µM (active) and 3.06 µM (active)
COP(=O)(NC(C)=O)SC (stereo not given)	inactive
S=c1[nH]c2ccccc2[nH]1	inactive
CC(C)(c1ccccc1)c1ccc(O)cc1	27.1 µM (active) and 13.7 µM (active)
CCC[CH2][Sn]([Cl])([CH2]CCC)[CH2]CCC	inactive
CC(C)(c1ccc(OCC2CO2)cc1)c1ccc(OCC2CO2)cc1 (stereo not given)	inactive
O=[N+]([O-])/N=C1\NCCN1Cc1ccc(Cl)nc1	inactive
CC(C)(c1ccccc1)c1ccc(O)c(C(C)(C)c2ccccc2)c1	7.7 µM (active)
